Assay results: PubChem BioAssay (EPA / NIEHS)
Values joined by “and” are separate entries in the source; they are usually repeats but may differ in a detail not shown here. Equal values may be shown once. Active and inactive are the calls of the source. How the source made its calls: active means hit-call score of the fitted dose curve at least 0.9, where 1 is the maximum; inactive means score below 0.9.

Key:
[1] = read-out: Interferon-gamma inducible Protein 10 (IP10), CXCL10 (gene 3627); assay: BSK_hDFCGF_IP10: BioMAP Diversity Plus: hDFCGF Assay for Interferon-gamma inducible Protein 10 (IP10) Biomarker Activity (AID 2283053); settings: primary human foreskin fibroblasts; actives raise or lower the signal
Procedure, shortened: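 IP-10 levels, quantified by ELISA, are taken from human foreskin fibroblast cultures 24 h after chemical treatment, with DMSO serving as negative control and baseline for bidirectional analysis.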

[2] = read-out: Urokinase-type plasminogen activator receptor (uPAR), PLAUR (gene 5329); assay: BSK_CASM3C_uPAR: BioMAP Diversity Plus: CASM3C Assay for Urokinase-type plasminogen activator receptor (uPAR) Biomarker Activity (AID 2283054); settings: primary human coronary artery smooth muscle cells; actives raise or lower the signal;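 further: cell-surface uPAR protein level quantified by ELISA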
[3] = read-out: Vascular cell adhesion molecule 1 (VCAM1), VCAM1 (gene 7412); assay: BSK_CASM3C_VCAM1: BioMAP Diversity Plus: CASM3C Assay for Vascular cell adhesion molecule 1 (VCAM1) Biomarker Activity (AID 2283055); settings: primary human coronary artery smooth muscle cells; actives raise or lower the signal;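 further: VCAM-1 protein level quantified by ELISA on the cells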
[4] = read-out: Collagen III, COL3A1 (gene 1281); assay: BSK_hDFCGF_CollagenIII: BioMAP Diversity Plus: hDFCGF Assay for Collagen III Biomarker Activity (AID 2283056); settings: primary human foreskin fibroblasts; actives raise or lower the signal
Procedure, shortened: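 Response relative to DMSO, fitted in both directions, reflects ELISA-measured collagen III in human primary skin fibroblasts 24 h after compound addition.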

[5] = read-out: Interleukin-8 (IL8), CXCL8 (gene 3576); assay: BSK_hDFCGF_IL8: BioMAP Diversity Plus: hDFCGF Assay for Interleukin-8 (IL8) Biomarker Activity (AID 2283058); settings: primary human foreskin fibroblasts; actives raise or lower the signal
Procedure, shortened: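 Fibroblast monolayers (human foreskin, hDFCGF) received test chemical for 24 h before ELISA detection of IL-8; either increases or decreases relative to DMSO count as activity.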

[6] = BSK_hDFCGF_Proliferation: Cell Proliferation Assessment in the BioMAP Diversity Plus: hDFCGF Assay (AID 2283059); settings: primary human foreskin fibroblasts;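 further: curves fitted for both rise and fall of signal versus DMSO baseline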
Procedure, shortened: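 Primary human foreskin fibroblasts, sub-confluent; […]; 10% TCA fix, 0.1% SRB stain, A560 total protein. Gain/loss fitted bidirectionally vs DMSO control.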

[7] = read-out: Macrophage colony-stimulating factor (MCSF), CSF1 (gene 1435); assay: BSK_hDFCGF_MCSF: BioMAP Diversity Plus: hDFCGF Assay for Macrophage colony-stimulating factor (MCSF) Biomarker Activity (AID 2283060); settings: primary human foreskin fibroblasts; actives raise or lower the signal
Procedure, shortened: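 fibroblasts (human foreskin, primary), 24 h post-dose; M-CSF by ELISA; bidirectional fit, DMSO = baseline.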

[8] = BSK_hDFCGF_SRB: Viability Assessment in the BioMAP Diversity Plus: hDFCGF Assay (AID 2283061); settings: primary human foreskin fibroblasts;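 further: cells exposed to compound for 24 h before the read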
Procedure, shortened: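 SRB-based viability read on primary human skin fibroblasts at 24 h: TCA fixation, 0.1% dye, 560 nm. Gain or loss of signal is fitted against the DMSO negative control.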

[9] = read-out: TIMP metallopeptidase inhibitor 1 (TIMP1), TIMP1 (gene 7076); assay: BSK_hDFCGF_TIMP1: BioMAP Diversity Plus: hDFCGF Assay for TIMP metallopeptidase inhibitor 1 (TIMP1) Biomarker Activity (AID 2283062); settings: primary human foreskin fibroblasts; actives raise or lower the signal
Procedure, shortened: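 Bidirectional curve fitting against DMSO baseline yielded this endpoint, based on ELISA detection of TIMP-1 in primary human foreskin fibroblasts exposed to compound for 24 h.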

[10] = read-out: Monokine induced gamma interferon (MIG), CXCL9 (gene 4283); assay: BSK_hDFCGF_MIG: BioMAP Diversity Plus: hDFCGF Assay for Monokine induced gamma interferon (MIG) Biomarker Activity (AID 2283063); settings: primary human foreskin fibroblasts; actives raise or lower the signal
Procedure, shortened: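 Endpoint derived by bidirectional fitting relative to DMSO; MIG quantified via ELISA in primary human foreskin fibroblasts harvested 24 h after dosing.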

[11] = read-out: Matrix Metallopeptidase 1 (MMP1), MMP1 (gene 4312); assay: BSK_hDFCGF_MMP1: BioMAP Diversity Plus: hDFCGF Assay for Matrix Metallopeptidase 1 (MMP1) Biomarker Activity (AID 2283064); settings: primary human foreskin fibroblasts; actives raise or lower the signal
Procedure, shortened: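 hDFCGF primary fibroblasts (human foreskin); chemical added; 24 h; MMP1 by ELISA; bidirectional fit vs DMSO.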

[12] = read-out: Vascular cell adhesion molecule 1 (VCAM1), VCAM1 (gene 7412); assay: BSK_hDFCGF_VCAM1: BioMAP Diversity Plus: hDFCGF Assay for Vascular cell adhesion molecule 1 (VCAM1) Biomarker Activity (AID 2283065); settings: primary human foreskin fibroblasts; actives raise or lower the signal;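 on AC50: VCAM-1 protein level quantified by ELISA after 24 h chemical exposure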
Procedure, shortened: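 Measured after 24 h chemical treatment of primary human skin fibroblasts, VCAM-1 was detected by ELISA and concentration-response analysed in both directions versus DMSO vehicle.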

[13] = read-out: Plasminogen activator inhibitor-1 (PAI1), SERPINE1 (gene 5054); assay: BSK_hDFCGF_PAI1: BioMAP Diversity Plus: hDFCGF Assay for Plasminogen activator inhibitor-1 (PAI1) Biomarker Activity (AID 2283066); settings: primary human foreskin fibroblasts; actives raise or lower the signal
Procedure, shortened: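 PAI-1 levels, determined by ELISA, served as the endpoint in human foreskin fibroblast cultures exposed to compound for 24 h, with DMSO as baseline.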

[14] = read-out: Intercellular Adhesion Molecule 1 (ICAM1), ICAM1 (gene 3383); assay: BSK_KF3CT_ICAM1: BioMAP Diversity Plus: KF3CT Assay for Intercellular Adhesion Molecule 1 (ICAM1) Biomarker Activity (AID 2283067); settings: primary human keratinocytes with fibroblasts; actives raise or lower the signal
Procedure, shortened: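 Bidirectional curve fitting against a DMSO baseline was applied to ICAM-1 ELISA signal from primary human skin co-cultures harvested 24 h after treatment, with SRB staining of parallel wells for overt cytotoxicity.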

[15] = BSK_KF3CT_SRB: Viability Assessment in the BioMAP Diversity Plus: KF3CT Assay (AID 2283069); settings: primary human keratinocytes with fibroblasts;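 further: total protein by sulforhodamine B staining as a cytotoxicity measure; fitted for both signal gain and loss against DMSO baseline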
Procedure, shortened: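 Keratinocytes co-cultured with foreskin fibroblasts (human primary); chemical added, 24 h; fix 10% TCA, stain 0.1% SRB, A560. Bidirectional fit vs DMSO.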

[16] = read-out: Interleukin-1 alpha (IL1a), IL1A (gene 3552); assay: BSK_KF3CT_IL1a: BioMAP Diversity Plus: KF3CT Assay for Interleukin-1 alpha (IL1a) Biomarker Activity (AID 2283070); settings: primary human keratinocytes with fibroblasts; actives raise or lower the signal
Procedure, shortened: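 Chemicals were dosed onto co-cultured human keratinocytes and foreskin fibroblasts, IL-1a was quantified by ELISA at 24 h, and activity was fitted in both directions relative to DMSO controls.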

[17] = read-out: TIMP metallopeptidase inhibitor 2 (TIMP2), TIMP2 (gene 7077); assay: BSK_KF3CT_TIMP2: BioMAP Diversity Plus: KF3CT Assay for TIMP metallopeptidase inhibitor 2 (TIMP2) Biomarker Activity (AID 2283071); settings: primary human keratinocytes with fibroblasts; actives raise or lower the signal
Procedure, shortened: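 Keratinocyte–fibroblast co-culture, 24 h exposure; TIMP-2 ELISA, DMSO-normalised bidirectional fit. Parallel SRB (0.1%, TCA-fixed, 560 nm) total-protein staining gauges cytotoxicity.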

[18] = read-out: Transforming growth factor beta 1 (TGFb1), TGFB1 (gene 7040); assay: BSK_KF3CT_TGFb1: BioMAP Diversity Plus: KF3CT Assay for Transforming growth factor beta 1 (TGFb1) Biomarker Activity (AID 2283072); settings: primary human keratinocytes with fibroblasts; actives raise or lower the signal
Procedure, shortened: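 Signal changes in either direction, relative to DMSO, define activity here. TGF-b1 is read by ELISA from a human keratinocyte-fibroblast co-culture 24 h post-dose.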

[19] = read-out: Epidermal growth factor receptor (EGFR), EGFR (gene 1956); assay: BSK_hDFCGF_EGFR: BioMAP Diversity Plus: hDFCGF Assay for Epidermal growth factor receptor (EGFR) Biomarker Activity (AID 2283057); settings: primary human foreskin fibroblasts; actives raise or lower the signal
Procedure, shortened: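 Measured by ELISA: EGFR levels on primary human foreskin fibroblasts 24 h after chemical treatment, analysed relative to DMSO with bidirectional fitting.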

Measured: AC50

Clc1ccc(Nc2nnc(Cc3ccncc3)c3ccccc23)cc1
active: [17] 3.02 µM | [18] 1.99 µM
not listed: [19]
inactive: all other assays above

COc1cccc(O)c1
not listed: [15]
inactive: all other assays above

C=COC(=O)C(C)(C)CCCCCC
active: [1] 35 µM | [2] 20 µM | [3] 33.2 µM | [4] 31.2 µM | [5] 31 µM | [6] 31.7 µM | [7] 35 µM | [8] 37.5 µM | [9] 28.5 µM | [10] 35 µM | [11] 3.97 µM | [12] 30.2 µM | [13] 30300 nM | [14] 37.2 µM | [16] 30.9 µM | [17] 27.6 µM
inactive: [19] | [18]

O=P(O)(O)CCC(F)(F)C(F)(F)C(F)(F)C(F)(F)C(F)(F)C(F)(F)F
active: [6] 15.8 µM and 19.1 µM
not listed: [15] | [18]
inactive: all other assays above

CCCCCCCCCCCCCCCCCC[N+](C)(C)Cc1ccccc1
inactive: [19] | [18]
active: [1] 0.795 µM | [2] 2.77 µM | [3] 10 µM | [4] 0.355 µM | [5] 2.52 µM | [6] 0.0156 µM | [7] 0.721 µM | [8] 0.556 µM | [9] 0.553 µM | [10] 1.86 µM | [11] 3.93 µM | [12] 0.715 µM | [13] 636 nM | [14] 5.58 µM | [16] 4.24 µM | [17] 3.25 µM

CC1=NN(c2ccccc2)C(=O)C1
not listed: [15]
inactive: all other assays above

O=C(NCc1ncc(C(F)(F)F)cc1Cl)c1c(Cl)cccc1Cl
inactive: all assays above

O=C(O)CCC(F)(F)C(F)(F)C(F)(F)C(F)(F)C(F)(F)C(F)(F)F
not listed: [15] | [18]
inactive: all other assays above

COC1=CC(=O)C[C@@H](C)[C@]12Oc1c(Cl)c(OC)cc(OC)c1C2=O
active: [13] 497 nM | [16] 1.98 µM
not listed: [15]
inactive: all other assays above

CC(C)(C)c1ccc(O)c(O)c1
active: [1] 32.3 µM | [3] 4.99 µM | [4] 34.7 µM | [6] 7.12 µM | [7] 31.1 µM | [8] 31.8 µM | [9] 31.6 µM | [10] 31.2 µM | [11] 30.6 µM | [12] 15.5 µM | [14] 5.79 µM | [16] 13 µM
inactive: [2] | [19] | [5] | [13] | [15] | [17] | [18]

CCCCCCCCCCCCCCC
inactive: all assays above

OCCN1CN(CCO)CN(CCO)C1
active: [1] 20 µM | [3] 32.8 µM | [6] 25.8 µM | [7] 20 µM | [10] 20 µM | [12] 15.5 µM | [14] 20 µM | [16] 5.9 µM | [18] 3.97 µM
not listed: [15]
inactive: all other assays above
